# Values joined by “and” are separate entries in the source; they are usually repeats but may differ in a detail not shown here. Identical values can stand only once. In all, about 650,000 compounds went through this assay and about 6,800 (1%) were called active. Shown is part of a subset that was picked to be rich in actives. A number with no mark means an inactive call. Rule as the data show it: active = activation above about 4.9%; inactive = the rest.
# Target: G-protein coupled receptor 151 (Homo sapiens) (UniProt Q8TDV0)
# Experiment: activates the human receptor GPR151, primary screen, cell-based, PathHunter beta-arrestin, luminescence (AID 1508602);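 also: 0% = median of compound wells and 100% = cells with positive control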
# Settings: PathHunter beta-arrestin GPR151 cells, at 11.2 µM, hits give high values
# Sequence of G-protein coupled receptor 151 (Homo sapiens) (Q8TDV0 whole entry, looked up): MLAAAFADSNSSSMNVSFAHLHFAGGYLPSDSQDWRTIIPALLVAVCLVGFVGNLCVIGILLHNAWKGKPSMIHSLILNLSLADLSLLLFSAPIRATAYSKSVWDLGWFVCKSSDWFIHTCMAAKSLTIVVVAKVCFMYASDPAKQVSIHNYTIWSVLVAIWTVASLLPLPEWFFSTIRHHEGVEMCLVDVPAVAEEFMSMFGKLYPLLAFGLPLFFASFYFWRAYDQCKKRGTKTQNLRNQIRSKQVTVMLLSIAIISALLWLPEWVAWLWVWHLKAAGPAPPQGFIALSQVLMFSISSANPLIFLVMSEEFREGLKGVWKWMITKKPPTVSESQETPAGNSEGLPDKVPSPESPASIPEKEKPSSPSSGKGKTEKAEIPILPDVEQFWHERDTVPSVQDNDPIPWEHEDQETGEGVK
row,SMILES,activation
1,Cc1cccc(CN[C@H]2C[C@H]3C(=O)N[C@@H](CC(C)C)C(=O)N3C2)c1,1.59%
2,CC(=O)NCc1nnc2n1CCN(Cc1ccc(-c3ccccc3)cc1)CC2,-0.371%
3,COc1ccc(/C(O)=C2/C(=O)C(=O)N(CCCC(=O)O)C2c2ccc(O)cc2)cc1 (stereo not drawn),0.777%
4,O=[N+]([O-])c1cccc(COC2=NS(=O)(=O)c3ccccc32)c1,0.739%
5,Cc1ccc([N+](=O)[O-])cc1NC(=O)CC12CC3CC(CC(C3)C1)C2,2.69%
6,CCCc1cc(=O)[nH]c(SCC(=O)Nc2ccc(C(N)=O)cc2)n1,-0.889%
7,CCC1=C(C)c2cc3nc(C(=O)OCc4ccccc4)c(C)c-3c(C)n2C1C (stereo not drawn),5.68% (active)
8,FC(F)Oc1ccccc1C1C=C(c2ccc(Cl)cc2)Nc2nnnn21 (stereo not drawn),-0.0148%
9,O=C(O)CC(NS(=O)(=O)Cc1ccccc1)c1ccc(F)cc1 (stereo not drawn),1.1%
10,Cc1ccc2cc(C#N)c(SCCO)nc2c1,6.39% (active)
11,CC1CN(c2ncnc3c2c(-c2ccccc2)cn3-c2cccc(C(F)(F)F)c2)CC(C)O1 (stereo not drawn),-1.46%
12,O=C(c1ncoc1-c1cccs1)N1CCN(c2ccc(C(F)(F)F)cn2)CC1,0.0668%
13,O=C1CC(Cc2ccccc2)C(=O)N1c1ccc(Cl)cc1 (stereo not drawn),0.299%
14,COc1cccc(CCNC(=O)CCc2nnc(COc3ccccc3)o2)c1,-0.583%
15,Cc1cccc(NC(=O)/C(=C\c2ccco2)NC(=O)c2ccccc2Br)c1,2.08%
16,O=C(NC1CCCCCC1)c1ccc(NS(=O)(=O)c2cccs2)cc1,2.64%
17,COc1cn2c(cc1=O)C(=O)N(CCNC(=O)c1cccc(F)c1)CC2,0.552%
18,CCN(CC)c1nc(Nc2ccccc2)nc(N2CCOCC2)n1,-0.263%
19,Nc1nnc(SCC(=O)OCC(=O)NCc2ccccc2)s1,-1.05%
20,Cn1c(/C=C2\C(=O)Nc3ccccc32)nc2ccccc2c1=O,1.31%
21,CC(C)(C)c1ccc(OCCNC(=S)NC(=O)c2cncc(Br)c2)cc1,0.8%
22,CCC(=O)N(CCC(Cc1ccccc1)c1ccc2c(c1)OCO2)Cc1ccc(OC(C)C)cc1 (stereo not drawn),6.12% (active)
23,Cc1c(CN2CCCC(N3CCC(CO)CC3)C2)c(=O)n(-c2ccccc2)n1C (stereo not drawn),-1.54%
24,COc1cccc(C(=O)Nc2sc3c(c2C(N)=O)CCCCCC3)c1,6.65% (active)

row,SMILES,activation
1,COc1ccc(OCC(=O)NCC(F)(F)F)c([N+](=O)[O-])c1,1.07%
2,O=C(Cn1c(=O)n(Cc2cccs2)c(=O)c2cccnc21)Nc1ccc(F)cc1,5.75% (active)
3,COC(=O)c1c(-c2ccccc2)csc1NC(=O)c1ccc(OC)c([N+](=O)[O-])c1,6.64% (active)
4,O=C(NCCc1ccccc1)C(=O)NCCC1CCCCC1,-1.51%
5,CCCCOC(=O)C1=C(C)NC2=C(C(=O)CCC2)C1c1ccccc1[N+](=O)[O-] (stereo not drawn),1.59% and 0.946%
6,COc1ccc(C(=O)C2CCCN(S(=O)(=O)c3cccc(C)c3)C2)c(C)c1 (stereo not drawn),5.47% (active)
7,COc1ccc(NC(=S)NC(=O)c2ccc([N+](=O)[O-])cc2)c(OC)c1,3.1%
8,Cc1ccc(N=Cc2c(NCc3ccco3)nc3c(C)cccn3c2=O)cc1,-0.949%
9,Cn1c(CNc2ccc(F)cc2)c(C#N)c2ccccc21,0.294%
10,Cc1ccc(S(=O)(=O)NCc2nc3nc(C)cc(C)n3n2)cc1,10.6% (active)
11,O=C(CCCOc1ccc(Cl)cc1)NCc1ccco1,-1.43%
12,CCC(=O)N1CCc2cc(S(=O)(=O)CCC(=O)Nc3ccc(C(=O)OC)cc3)ccc21,0.246%
13,CCOc1ccc(S(=O)(=O)N2CCN(c3ncccn3)CC2)c2cccnc12,3.78%
14,NC(=O)c1ccc(NC(=O)CSc2nc(N)c(NC(=O)c3ccccc3)c(=O)[nH]2)cc1,-0.254%
15,CC(/C=N\NC(=O)CSc1nc(C)cc(C)n1)=C\c1ccccc1,9.38% (active)
16,O=C1CCC(=O)NCC(=O)NCCOCCNC(=O)CN1,-0.231%
17,CCCc1cc(=O)[nH]c2nnc(SCC(=O)Nc3cc(OC)ccc3OC)n12,-0.547%
18,O=C(C1CCN(S(=O)(=O)Cc2ccccc2)CC1)N1CCCc2ccccc21,8.15% (active)
19,COc1ccc(Cl)cc1NC(=O)C1c2cc(OC)c(OC)cc2C(=O)N(C)C1c1ccc(OC)c(OC)c1 (stereo not drawn),4.36%
20,CC/C=C\C/C=C\C/C=C\C/C=C\C/C=C\C[C@H]1O[C@H]1CCC(=O)OC,0.982%
21,CC1=C(C(=O)Nc2ccc(Cl)cc2)C(c2ccc([N+](=O)[O-])cc2)n2nnnc2N1 (stereo not drawn),0.405%
22,COc1cccc(C(=O)Nc2ccc3oc(-c4ccccc4)nc3c2)c1,-0.935%
23,Cc1ccc(-c2cnn3ccc(NCc4cccnc4)nc23)cc1C,-1.12%
24,CC(NC(=O)C12CC3CC(CC(C3)C1)C2)c1ccccc1 (stereo not drawn),1.54%
